# Tb PGK inh: T. brucei PGK inhibition. P07378. actives 0.043% (n = 380,000). PGK/GAPDH coupled, Kinase-Glo luminescence, 60 min. Potency, µM (highest dose often 57.5 µM), actives largely listed as inhibitors; further: nearly all actives have a fitted effect of over 60% in size
#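 Recombinant glycosomal PGK reaction used 1,3-bisphosphoglycerate generated in-well by GAPDH (100nM final) in 100mM TEA pH 7.6, 5mM MgCl2, 0.01% Tween-20. After 60 minutes at room temperature, ATP was read by Kinase-Glo Plus luminescence end-point.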
# POLH inh: blocks human DNA polymerase eta activity | Q9Y253 | recombinant Pol eta, fluorescent DNA replication assay | Potency, µM (doses to about 114 µM), actives largely listed as inhibitors | actives 1.2% (n = 390,000)
#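 Pol eta at 10 nM preincubated with compounds 15 min at room temperature; reaction started with fluorescent substrate (50 nM final) and read kinetically at 0 and 10 min.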
# Pol iota inh: inhibitors of human DNA polymerase iota; Pol iota fluorescent replication assay, 10 min; Potency, µM (top dose mostly 115 µM), usual class: inhibitors; actives 1% (n = 390,000); AID 588590
#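 Pol iota at 10 nM preincubated 15 min with compounds at room temperature; reaction started with fluorescent substrate, 50 nM final. Fluorescence read kinetically at 0 and 10 min; buffer-only wells as negative control.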
# POLB inh: inhibitors of human DNA polymerase beta. Pol beta primer extension/strand displacement, fluorescence kinetic. Potency, µM (titrated, usually from 114 µM), most hits filed as inhibitors. actives 1.3% (n = 340,000)
#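 Kinetic readout of DNA synthesis with strand displacement by Pol beta. Compound and 10 nM enzyme sit 15 min at room temperature; 50 nM substrate starts the reaction, read immediately and at 10 min.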
# FEN1 inh: human FEN1 inhibition. P39748. Recombinant FEN1 flap cleavage, fluorescence, 15 min. Potency, µM (highest dose often 114 µM), actives largely listed as inhibitors. actives 0.35% (n = 390,000); further: nearly all actives have a fitted effect of over 65% in size
#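 Nuclease activity of 10 nM FEN1 was measured after 15 min of room-temperature exposure to titrated compounds, by adding 50 nM flap substrate and reading plates at 0 and 15 min.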
# POLK inh: DNA polymerase kappa (human) inhibition; Q9UBT6; purified Pol kappa, fluorescent DNA synthesis assay, 10 min; Potency, µM (titrated, usually from 107 µM), usual class: inhibitors; actives 0.53% (n = 400,000); AID 588579
# Target sequence (Q9UBT6 whole entry, looked up): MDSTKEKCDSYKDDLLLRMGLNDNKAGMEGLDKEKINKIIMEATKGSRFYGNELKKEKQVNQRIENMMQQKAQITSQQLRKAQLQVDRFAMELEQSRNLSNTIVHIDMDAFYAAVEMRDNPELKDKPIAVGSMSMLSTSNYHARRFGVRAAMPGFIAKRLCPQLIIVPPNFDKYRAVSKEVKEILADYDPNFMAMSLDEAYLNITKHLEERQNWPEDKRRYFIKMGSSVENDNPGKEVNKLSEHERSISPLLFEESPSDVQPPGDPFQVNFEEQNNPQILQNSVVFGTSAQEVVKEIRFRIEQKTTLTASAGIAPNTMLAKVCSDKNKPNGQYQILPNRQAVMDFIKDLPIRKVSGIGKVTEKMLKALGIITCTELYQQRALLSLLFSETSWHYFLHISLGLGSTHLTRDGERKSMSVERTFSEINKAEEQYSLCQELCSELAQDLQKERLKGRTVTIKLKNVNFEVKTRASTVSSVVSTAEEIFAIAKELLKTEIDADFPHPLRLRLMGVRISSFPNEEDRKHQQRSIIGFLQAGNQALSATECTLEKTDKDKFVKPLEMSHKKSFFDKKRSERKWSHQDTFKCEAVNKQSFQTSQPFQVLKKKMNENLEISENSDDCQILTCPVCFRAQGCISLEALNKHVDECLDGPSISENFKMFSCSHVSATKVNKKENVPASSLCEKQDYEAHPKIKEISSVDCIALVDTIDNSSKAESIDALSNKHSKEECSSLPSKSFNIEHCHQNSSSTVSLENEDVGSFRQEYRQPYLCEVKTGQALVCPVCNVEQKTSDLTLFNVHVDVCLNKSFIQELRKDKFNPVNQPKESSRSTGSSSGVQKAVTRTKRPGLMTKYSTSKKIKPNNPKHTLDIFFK
#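 First, compounds were pin-transferred onto 10 nM Pol kappa. After 15 min at room temperature, substrate was added to 50 nM final. Fluorescence was then measured kinetically at 0 and 10 min.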
# A number is an active result; 0 = inactive; ? = inconclusive; - = no result given; [ ] = dose if it differs, or a comment. A selection: hits, their analogues and other compounds. The true share with any hit is near 2.4%. The call rests on the fitted dose curve; in most records, active means well fitted curve in the direction sought with a large enough effect; inconclusive means small, poorly fitted or top-dose-only effect, or another doubt; inactive means no such curve, though single readings can be large; an effect the other way counts as inactive or inconclusive.
SMILES,Tb PGK inh,POLH inh,Pol iota inh,POLB inh,FEN1 inh,POLK inh
COc1cc(/C=N/NC(=O)CCn2c3ccccc3c3ccccc32)ccc1O,0[11.5 µM],0,0,?,?,0
C=CCN1C(=O)/C(=C2/Sc3ccccc3N2CC)SC1=S,0,0,0,?,0,0
Cc1ccc(OCC(=O)Nc2ccc(C(=O)OCc3cc(=O)n4c(C)csc4n3)cc2)cc1,0,0,0,0,0,0
COc1cc(N(C)C)c(OC)cc1C=O,-,-,?,-,0,0
O=c1cc[nH]c2c(Cl)cccc12,0,0,0,0,0,0
CCOc1cc2c(C#N)c(N3CCOCC3)nc(N)c2c(N)n1,0,0,0,0,0,0
N#CCSc1ncnc2sc3c(c12)CCC3,0,89µM,?,?,0,?
Cc1[nH]c(=O)c(C(=O)/C=C/c2ccccc2F)c2c1CCCC2,0,?,18µM,0,0,0
CCOC(=O)c1ccc(CC(=O)c2ccc(O)cc2O)o1,0,0,0,0,0,0
COc1cccc(S(=O)(=O)N2CCN(c3nc(-c4cccs4)nc4ccccc34)CC2)c1,-,-,0,-,0,0
COc1cc(/C=C(\C#N)C(=O)NCc2ccccc2)ccc1OCc1ccc(C(=O)O)cc1,0,0,0,0,0,0
Cc1c(-c2nsc(NC(=O)c3cccs3)n2)nnn1-c1ccc(Br)cc1,0,?,?,3.2µM,0,0
COc1cccc(C(=O)Nc2nnc(S(=O)(=O)N3CCCc4ccccc43)s2)c1,0,50µM,0,0,0,0
Cc1ccc(CNc2ncnc3onc(-c4ccc(F)cc4)c23)cc1,0,?,0,0,0,0
CCc1ccc(NC(=O)CC2C(=O)N(c3cccc(OC)c3)C(=O)N2Cc2ccc(F)cc2)cc1 (configuration not stated),0,0,0,0,0,0
O=C(Nc1ccccc1C(F)(F)F)N1CCC(CN2CCc3ccccc3C2)CC1,0,0,0,0,0,0
COc1cc(/C=C/c2cc[n+](C)c3ccccc23)cc(OC)c1OC,-,-,0,-,0,0
COc1ccc(OCC(=O)Nc2ccc(C(=O)Nc3ccccc3C(=O)O)cc2)cc1,0,?,0,?,0,0
O=C(NC1CC(=O)N(c2ccccc2)C1)c1ccc(S(=O)(=O)N2CCCC2)cc1 (configuration not stated),0,0,0,0,0,0
CCn1c(=O)c2c(nc3n2CCN3c2ccc(OC)cc2)n(C)c1=O,0,0,0,0,0,0
Cc1ccc(C(=O)Nc2ccccc2C(=O)OCc2cc(=O)n3nc(C4CC4)sc3n2)cc1,0,0,0,0,0,0
O=C(c1ccc(Cl)cc1)C(CN1CCCCC1)c1ccccc1 (configuration not stated),0,?,7.1µM,0,0,0
C/C(=N\NC(=O)Cc1cccn1C)c1ccco1,0,0,0,0,0,0
CCc1ccc(OCC(=O)NNC(=O)c2ccc(NC(=O)C3CC3)cc2)cc1,0,?,79µM,32µM,0,0
O=c1c2ccccc2nc2c3ccccc3c(NCCN3CCOCC3)nn12,-,-,-,39.8µM,-,-
SMILES,Tb PGK inh,POLH inh,Pol iota inh,POLB inh,FEN1 inh,POLK inh
O=C(CSc1nc2c([nH]c3ccccc32)c(=O)n1-c1ccccc1)N1CCCC1,0,0,0,20µM,0,0
COc1ccc(C(=O)NCC(=O)OCC(=O)c2ccc3ccccc3c2)cc1,-,-,0,-,0,0
COc1ccc(-c2cc(-c3cccs3)c(C#N)c(SCC(=O)NCc3ccco3)n2)cc1,0,0,0,13µM,0,0
CCOc1cc2c(C#N)c(N(CC)CC)nc(N)c2c(N)n1,0,0,10µM,-,0,0
NS(=O)(=O)c1ccc(S(=O)(=O)N2CCN(c3nc(-c4cccs4)nc4ccccc34)CC2)cc1,-,-,0,-,0,0
CCN(CC)S(=O)(=O)c1nnc(NC(=O)COc2ccc(Cl)cc2)s1,0,0,0,0,0,0
O=C(CCCN1C(=O)S/C(=C/C=C/c2ccccc2)C1=O)Nc1ccc(C(=O)O)cc1,0,89.1µM,?,0,0,0
COc1ccccc1CNC(=O)c1ccccc1C(=O)NC(CC(C)C)C(=O)NCc1ccccc1OC (configuration not stated),0,0,71µM,0,0,0
CCNc1nc(NCC)n2c(SCC(=O)Nc3cccc(Cl)c3)nnc2n1,?,14.1µM,?,-,0,?
CN(C)c1ccc(/C=C2\C=Cc3ccccc32)cc1F,-,-,0,-,0,0
CC(C)C(=O)NC(C)C(c1cccs1)N1CCN(c2ccccc2)CC1 (configuration not stated),0,0,0,20µM,0,0
CC(C)c1ccc(S(=O)(=O)/N=C2\C=C(NS(=O)(=O)c3ccccc3)C(=O)c3ccccc32)cc1,0,79.4µM,?,?,?,0
CCOc1ccc(C(=O)Nc2ccc(C(=O)OCc3cc(=O)n4c(C)csc4n3)cc2)cc1,0,0,?,18µM,0,0
COc1ccccc1C=CC(=O)C=Cc1ccccc1OC,0,?,?,-,0,0
C#CCOCCOCCOCCNc1nc(N2CCOCC2)nc(N2CCN(C(=O)CCCCCCCCCCNC(=O)[C@@H](CCSC)n3cc(CCO)nn3)CC2)n1,0,0,?,-,0,0
Cc1cc(/C=C/c2ccc3cc(N(C)C)ccc3[n+]2C)c(C)n1-c1ccccc1,-,-,-,-,-,28µM
NC1=NC(=O)/C(=C\c2ccc(-c3ccccc3[N+](=O)[O-])o2)S1,-,-,20µM,-,?,?
CCOc1ccc(N(CC)S(=O)(=O)N2CCCC(C(=O)NCCc3ccccc3OC)C2)cc1 (configuration not stated),0,0,0,0,0,0
O=C(O)c1ccc(CN2C(=O)c3cccc4c([N+](=O)[O-])ccc(c34)C2=O)cc1,0,22µM,?,?,0,0
Cc1ccc(S(=O)(=O)CCC(=O)Nc2sccc2C#N)cc1,0,0,0,-,0,0
S=c1[nH]nc(-c2ccccn2)n1/N=C/c1ccc(-c2ccccc2Br)o1,0,0,79µM,50µM,0,0
COc1ccccc1OCC(=O)N/N=C/C=C/c1ccc([N+](=O)[O-])o1,0,?,79.4µM,31.6µM,0,?
COc1ccc(C2=CC3=C(Br)C(=O)C(C)(OC(=O)c4ccco4)C(=O)C3=CO2)cc1 (configuration not stated),?,?,18µM,20µM,40µM,79µM
CC1(NC(=O)/C=C/c2nc3ccccc3s2)CCS(=O)(=O)C1 (configuration not stated),0,50µM,40µM,-,0,79µM
Cc1ccnc(NS(=O)(=O)c2ccc(NC(=O)c3cc(-c4ccc(Br)cc4)nc4ccccc34)cc2)n1,0,35µM,45µM,79µM,0,0
O=C(O)c1ccc(COc2ccccc2/C=C2\NC(=O)N(Cc3ccc(F)cc3)C2=O)cc1,0,?,?,?,?,0
N#Cc1c(NC(=O)C2CC=CCC2C(=O)O)sc2c1CCCCCC2 (configuration not stated),?,?,0,18µM,0,0

# High-throughput results (PubChem BioAssay)
